Results as given in PubChem BioAssay.
Calls of active or inactive are those of the source.

What was measured:
[1] = small molecules captured by biotinylated probe aFSTL3 – biochemical, small-molecule microarray, fluorescence 635/667, stem cell growth factor project, primary screen (AID 1064); settings: higher = more signal;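 also: measures binding of the biotinylated anti-FSTL3 antibody to printed compounds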
[2] = binders from COS7 lysate, DM2A8 probe, primary screen, torsin A project, cell lysate, small-molecule microarray, fluorescence 635/667 (AID 1065); settings: higher = more signal, COS7 lysate expressing mutant human TOR1A
[3] = small molecules captured by biotinylated probe aFGF2 – biochemical, small-molecule microarray, fluorescence 635/667, stem cell growth factor project, primary screen (AID 1067); settings: higher = more signal;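 also: measures binding of biotinylated aFGF2 protein to printed compounds on slides; z-score merges feature fluorescence and signal-to-noise across triplicate slides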
[4] = small molecules captured by biotinylated probe aFGF10 – biochemical, small-molecule microarray, fluorescence 635/667, stem cell growth factor project, primary screen (AID 1071); settings: higher = more signal;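 also: score merges 667 nm spot intensity and signal to noise from triplicate slides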
[5] = target: Neurogenic locus notch homolog protein 2 (Homo sapiens) (UniProt Q04721); assay: small molecules binding Notch2 protein – biochemical, small-molecule microarray, 635 nm fluorescence, stem cell growth factors, primary screen (AID 1073); settings: higher = more signal
Neurogenic locus notch homolog protein 2 (Homo sapiens), sequence (Q04721 whole entry, looked up, canonical isoform): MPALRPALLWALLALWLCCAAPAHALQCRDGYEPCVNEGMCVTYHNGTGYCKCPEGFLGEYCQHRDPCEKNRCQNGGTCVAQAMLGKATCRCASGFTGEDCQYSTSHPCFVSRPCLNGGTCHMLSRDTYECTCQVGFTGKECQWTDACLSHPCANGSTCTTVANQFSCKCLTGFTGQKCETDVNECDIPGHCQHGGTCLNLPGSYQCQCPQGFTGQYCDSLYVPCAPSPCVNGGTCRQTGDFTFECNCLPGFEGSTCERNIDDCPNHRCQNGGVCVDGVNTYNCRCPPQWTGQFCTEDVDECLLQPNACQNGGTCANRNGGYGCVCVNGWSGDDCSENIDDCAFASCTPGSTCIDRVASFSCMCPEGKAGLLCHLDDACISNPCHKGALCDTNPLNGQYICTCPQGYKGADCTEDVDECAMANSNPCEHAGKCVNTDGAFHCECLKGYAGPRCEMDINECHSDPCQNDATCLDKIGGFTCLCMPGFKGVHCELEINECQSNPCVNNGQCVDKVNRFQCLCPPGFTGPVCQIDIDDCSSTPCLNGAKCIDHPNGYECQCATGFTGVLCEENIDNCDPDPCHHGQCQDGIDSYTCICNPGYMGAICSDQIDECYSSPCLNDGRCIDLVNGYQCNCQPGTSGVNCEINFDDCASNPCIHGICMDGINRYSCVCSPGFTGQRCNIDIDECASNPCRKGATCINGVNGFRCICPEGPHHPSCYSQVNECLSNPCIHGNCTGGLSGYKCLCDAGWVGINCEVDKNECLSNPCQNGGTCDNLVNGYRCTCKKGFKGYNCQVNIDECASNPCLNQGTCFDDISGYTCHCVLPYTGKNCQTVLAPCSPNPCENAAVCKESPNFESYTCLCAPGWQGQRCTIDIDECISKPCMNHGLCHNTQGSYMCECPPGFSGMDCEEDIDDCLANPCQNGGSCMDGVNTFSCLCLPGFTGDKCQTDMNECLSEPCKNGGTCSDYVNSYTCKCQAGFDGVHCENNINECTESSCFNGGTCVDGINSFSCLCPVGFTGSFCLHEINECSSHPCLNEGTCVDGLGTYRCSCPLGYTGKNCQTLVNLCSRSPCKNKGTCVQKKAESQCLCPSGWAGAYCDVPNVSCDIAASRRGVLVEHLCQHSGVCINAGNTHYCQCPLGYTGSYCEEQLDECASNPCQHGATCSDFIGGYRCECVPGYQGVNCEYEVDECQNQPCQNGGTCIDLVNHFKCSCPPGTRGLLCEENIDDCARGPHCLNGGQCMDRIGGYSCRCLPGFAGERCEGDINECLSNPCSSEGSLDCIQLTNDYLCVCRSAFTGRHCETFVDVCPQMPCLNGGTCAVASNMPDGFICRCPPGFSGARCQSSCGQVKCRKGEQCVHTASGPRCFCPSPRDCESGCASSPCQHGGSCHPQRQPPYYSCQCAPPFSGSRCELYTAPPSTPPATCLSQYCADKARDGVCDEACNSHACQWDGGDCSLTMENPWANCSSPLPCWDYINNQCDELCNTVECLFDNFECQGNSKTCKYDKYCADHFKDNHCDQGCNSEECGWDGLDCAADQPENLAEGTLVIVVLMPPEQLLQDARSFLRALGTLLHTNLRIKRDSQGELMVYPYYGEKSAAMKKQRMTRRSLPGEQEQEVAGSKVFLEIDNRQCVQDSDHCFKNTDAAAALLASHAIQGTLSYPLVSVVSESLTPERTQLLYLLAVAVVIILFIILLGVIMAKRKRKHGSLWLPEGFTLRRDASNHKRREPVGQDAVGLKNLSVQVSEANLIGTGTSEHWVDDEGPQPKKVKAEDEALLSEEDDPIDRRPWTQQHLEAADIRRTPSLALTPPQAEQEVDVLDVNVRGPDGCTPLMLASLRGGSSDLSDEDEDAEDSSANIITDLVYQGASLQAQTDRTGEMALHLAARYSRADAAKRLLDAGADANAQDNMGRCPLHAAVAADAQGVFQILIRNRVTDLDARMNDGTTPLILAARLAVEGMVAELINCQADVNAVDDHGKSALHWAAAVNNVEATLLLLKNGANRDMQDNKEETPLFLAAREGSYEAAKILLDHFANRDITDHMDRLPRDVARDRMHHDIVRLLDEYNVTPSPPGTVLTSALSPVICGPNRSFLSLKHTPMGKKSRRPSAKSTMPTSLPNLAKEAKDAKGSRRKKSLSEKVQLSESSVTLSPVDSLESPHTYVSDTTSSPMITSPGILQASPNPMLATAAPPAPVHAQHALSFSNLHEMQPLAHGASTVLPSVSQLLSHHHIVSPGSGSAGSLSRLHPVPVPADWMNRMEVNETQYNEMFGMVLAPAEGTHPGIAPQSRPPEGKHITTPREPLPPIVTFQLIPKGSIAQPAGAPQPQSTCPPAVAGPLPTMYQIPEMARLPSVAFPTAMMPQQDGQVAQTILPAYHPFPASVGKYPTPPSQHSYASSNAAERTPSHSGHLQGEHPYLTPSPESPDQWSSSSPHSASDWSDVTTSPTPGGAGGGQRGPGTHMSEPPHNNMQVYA

[6] = target: Pro-neuregulin-1, membrane-bound isoform (Homo sapiens) (UniProt Q02297); assay: small molecules binding neuregulin-1 protein – biochemical, small-molecule microarray, fluorescence 635/667, psychiatric disease protein project, primary screen (AID 1075); settings: NRG1 binding, 635 nm fluorescence, higher = more signal;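 also: score combines 667 nm spot fluorescence with signal to noise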
Pro-neuregulin-1, membrane-bound isoform (Homo sapiens), sequence (Q02297 whole entry, looked up, the tested form may be a part, canonical isoform): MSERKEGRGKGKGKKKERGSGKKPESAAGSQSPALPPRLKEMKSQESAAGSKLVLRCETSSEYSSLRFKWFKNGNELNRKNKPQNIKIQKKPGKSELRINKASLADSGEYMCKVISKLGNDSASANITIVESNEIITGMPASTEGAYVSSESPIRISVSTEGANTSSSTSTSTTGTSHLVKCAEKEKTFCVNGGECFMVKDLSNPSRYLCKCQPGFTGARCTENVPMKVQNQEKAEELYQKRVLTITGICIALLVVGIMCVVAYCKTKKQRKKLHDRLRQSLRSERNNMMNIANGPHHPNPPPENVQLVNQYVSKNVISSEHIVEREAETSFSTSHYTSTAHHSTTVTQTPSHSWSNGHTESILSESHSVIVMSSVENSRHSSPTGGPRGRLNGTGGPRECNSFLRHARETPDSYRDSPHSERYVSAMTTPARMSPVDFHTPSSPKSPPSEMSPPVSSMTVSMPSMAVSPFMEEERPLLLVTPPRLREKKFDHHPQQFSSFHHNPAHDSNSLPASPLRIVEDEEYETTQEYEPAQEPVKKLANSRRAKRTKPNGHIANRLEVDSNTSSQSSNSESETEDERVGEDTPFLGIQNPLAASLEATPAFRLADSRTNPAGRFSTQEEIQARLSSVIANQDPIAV

[7] = system: Neuregulin-1 EGF-like domain; assay: small molecules binding NRG1 EGF domain – biochemical, small-molecule microarray, 635 nm fluorescence, primary screen (AID 1081); settings: higher = more signal;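 also: binding of the protein to compounds printed on small-molecule microarray slides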
[8] = FRG1 expression reporter modulators in myotubes – cell-based, C2C12 myotubes, firefly/Renilla luciferase, luminescence, FRG1 inhibition for FSHD, primary screen (AID 1084); settings: FRG1 promoter luciferase, higher = more signal, called active from +8 up or from −8 down
[9] = small molecules captured by biotinylated probe aFST – biochemical, small-molecule microarray, fluorescence 635/667, stem cell growth factor project, primary screen (AID 1086); settings: higher = more signal;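 also: score merges 667 nm fluorescence with signal-to-noise of each printed compound spot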
[10] = binders of probe aHhip on microarray, primary screen, stem cell growth factor project, biochemical, small-molecule microarray, fluorescence 635/667 (AID 1087); settings: higher = more signal;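 also: score merges spot fluorescence at 667nm with spot signal to noise ratio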
[11] = system: PRMT1 (protein arginine N-methyltransferase 1); assay: small molecules binding arginine methyltransferase PRMT1 – biochemical, small-molecule microarray, 635 nm fluorescence, primary screen (AID 1088); settings: higher = more signal;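 also: binding of Prmt1 protein to compounds spotted on small-molecule microarray slides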
[12] = growth effects on S. cerevisiae YJM789 – YJM789 clinical isolate, OD600, 24 h, basal, primary screen (AID 1089); settings: higher = more signal, called active from +8 up or from −8 down;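 also: growth of clinical yeast isolate S. cerevisiae YJM 789 seeded 1000 cells per well; test concentration not given here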
[13] = S. pombe growth modifiers, basal conditions – strain 972, OD600, 24 h, no modulator, primary screen (AID 1090);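 also: basal condition with compound alone and no growth modifier present; test concentration not given here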; settings: S. pombe 972 growth, higher = more signal, called active from +8 up or from −8 down
[14] = budding yeast growth modifiers under rapamycin – strain BY4716, OD600, 96 h, primary screen (AID 1091); also: test concentration not given here; settings: S. cerevisiae BY4716 + rapamycin, higher = more signal, called active from +8 up or from −8 down
[15] = target: Torsin-1A-interacting protein 2 (Homo sapiens) (UniProt Q8NFQ8); assay: small molecules binding lysate-expressed LULL1 – cell lysate, human LULL1 lysate, 635/667 nm fluorescence, primary screen (AID 1092); settings: small-molecule microarray, hLULL1 lysate binding, 635 nm fluorescence; higher = more signal;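 also: probe is lysate of COS7 cells overexpressing human LULL1; score merges per-feature 667 nm fluorescence with signal-to-noise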
Torsin-1A-interacting protein 2 (Homo sapiens), sequence (Q8NFQ8 whole entry, looked up): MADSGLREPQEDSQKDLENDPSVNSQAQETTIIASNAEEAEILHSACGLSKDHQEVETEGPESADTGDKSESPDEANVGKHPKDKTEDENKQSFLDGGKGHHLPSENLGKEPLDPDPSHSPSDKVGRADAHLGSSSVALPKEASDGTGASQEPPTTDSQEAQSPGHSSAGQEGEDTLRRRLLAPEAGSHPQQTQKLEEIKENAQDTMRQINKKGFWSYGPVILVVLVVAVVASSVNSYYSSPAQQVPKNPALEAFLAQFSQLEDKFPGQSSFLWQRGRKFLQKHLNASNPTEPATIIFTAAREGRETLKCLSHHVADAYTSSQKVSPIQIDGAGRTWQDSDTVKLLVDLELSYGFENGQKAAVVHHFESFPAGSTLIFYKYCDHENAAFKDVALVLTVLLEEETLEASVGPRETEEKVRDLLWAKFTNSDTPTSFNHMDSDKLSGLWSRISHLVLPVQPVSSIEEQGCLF

[16] = optical density change of DRC41 E. coli – strain DRC41, OD650, 24 h, E. coli filamentation project, primary screen (AID 1093);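 also: MC1000 strain lacking acrAB efflux and sulA so SOS filamentation is blocked; test concentration not given here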; settings: E. coli DRC41 growth, higher = more signal, called active from +8 up or from −8 down
[17] = probe aLefty2 binding to arrayed compounds – biochemical, biotinylated probe, 635/667 nm fluorescence, primary screen (AID 1094); settings: small-molecule microarray, higher = more signal;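 also: score merges spot fluorescence near 667 nm with spot signal-to-noise ratio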
[18] = system: Noggin (protein binding on small-molecule microarray); assay: small molecules binding Noggin protein – biochemical, 635/667 nm fluorescence, primary screen (AID 1095); settings: 635 nm fluorescence, higher = more signal;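 also: score merges 667 nm feature fluorescence with signal to noise over triplicate slides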
[19] = target: Neurogenic locus notch homolog protein 3 (Homo sapiens) (UniProt Q9UM47); assay: small molecules binding NOTCH3 protein – biochemical, 635/667 nm fluorescence, primary screen (AID 1096); settings: small-molecule microarray, 635 nm fluorescence, higher = more signal
[20] = probe aEGFR binding to arrayed compounds – biochemical, biotinylated probe, 635/667 nm fluorescence, primary screen (AID 1097); settings: small-molecule microarray, higher = more signal;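 also: probe is a biotinylated anti-EGFR antibody binding compounds printed on slides; score combines fluorescence near 667 nm and signal to noise of each spot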

SMILES	composite z-score [1]	composite z-score [2]	composite z-score [3]	composite z-score [4]	composite z-score [5]	composite z-score [6]	composite z-score [7]	z-score [8]	composite z-score [9]	composite z-score [10]	composite z-score [11]	z-score [12]	z-score [13]	z-score [14]	composite z-score [15]	z-score [16]	composite z-score [17]	composite z-score [18]	composite z-score [19]	composite z-score [20]
O=C1O[C@@H](c2ccccc2)[C@@H](c2ccccc2)N2[C@@H](c3ccc(O)cc3)[C@]3(C(=O)Nc4ccc(C#CC5=CCCCC5)cc43)[C@@H](C(=O)Nc3nc4ccccc4s3)[C@H]12	-0.371	0.449	-0.0455	1.27	1.5	1.34	1.18	-0.453 (inactive)	0.647	-0.171	1.54	0.424 (inactive)	0.015 (inactive)	0.606 (inactive)	2.86	0.481 (inactive)	0.455	1.04	1.04	0.127
Cc1ccc(S[C@]2(C(=O)O)CC(=O)N(C3CCCCC3)[C@@H]2c2ccc(CO)cc2)cc1	-0.27	0.333	-0.0943	-0.315	0.555	1.36	0.962	-1.02 (inactive)	0.157	0.0496	1.42	0.316 (inactive)	0.222 (inactive)	9.82 (active)	2.82	0.999 (inactive)	-0.132	0.243	0.233	0.0346
CC(=O)NCCCC[C@@H]1NC(=O)[C@@H]2C[C@H](C(=O)NCCCC[N+](C)(C)C)[C@H](c3cccc(OCCO)c3)N2C1=O	-0.239	1.05	-0.126	-0.194	-0.525	0.82	1.13	0.573 (inactive)	-0.204	-0.0645	-0.598	0.408 (inactive)	0.338 (inactive)	-0.465 (inactive)	-0.0272	-0.427 (inactive)	0.127	1.94	0.801	-0.162
CCCN1C(=O)[C@@H]2Cc3c([nH]c4ccccc34)[C@@H](c3cccc(O)c3)N2C1=O	-0.588	0.247	-0.113	0.428	0.59	0.263	0.12	0.85 (inactive)	-0.0001	-0.0994	0.213	-0.521 (inactive)	-0.132 (inactive)	0.385 (inactive)	0.379	0.317 (inactive)	-0.0823	0.287	0.423	-0.0424
CC(C)c1ccc(NN2C(C(O)c3ccccn3)C=CC3C(=O)N(c4ccccc4)C(=O)C32)cc1 (stereo not given)	-0.311	0.205	0.235	1.17	1.64	1.64	1.42	3.43 (inactive)	1.49	0.347	1.5	0.485 (inactive)	-0.951 (inactive)	-0.252 (inactive)	3.7	-0.405 (inactive)	0.0038	1.7	1.05	0.154
COC(=O)[C@@]1(Cc2ccc(F)cc2)[C@H]2c3cc(C(=O)N(C)C)n(Cc4ccc(C)c(F)c4F)c3C[C@H]2CN1C(=O)c1ccccc1	0.896	0.0685	0.0697	0.795	1.62	1.71	1.36	0.55 (inactive)	0.758	0.177	-0.495	0.28 (inactive)	1.18 (inactive)	0.934 (inactive)	3.18	0.583 (inactive)	0.439	-0.724	0.876	0.856
O=C1NC(=O)C2C1C=CC(C(O)c1ccc3c(c1)OCO3)N2Nc1ccc(Cl)cc1Cl (stereo not given)	0.358	-0.173	-0.0274	0.218	1.22	1.73	0.543	1.28 (inactive)	0.176	-0.291	0.0405	-3.53 (inactive)	-0.462 (inactive)	0.142 (inactive)	2.94	-1.14 (inactive)	0.15	0.132	0.361	-0.108
COCCCNC(=O)[C@@]1(Cc2ccccc2)COC(c2ccc(OCCCO)cc2)=N1	0.0674	-0.321	-0.0745	0.821	0.694	1.77	0.99	-1.02 (inactive)	0.696	-0.135	1.49	-1.29 (inactive)	-1.98 (inactive)	-1.27 (inactive)	3.55	1.47 (inactive)	0.0634	-0.233	0.117	-0.0828
O=C1OCCC=C[C@H]2OC34C=CCN(Cn5nnc6ccccc65)C(=O)[C@H]3N(CCCCCO)C(=O)[C@@H]4C12 (stereo not given in full)	0.122	1.66	-0.176	-0.328	-0.407	2.18	1.48	-0.21 (inactive)	-0.118	-0.306	-0.285	-0.0057 (inactive)	-0.439 (inactive)	-0.506 (inactive)	1.43	0.141 (inactive)	-0.0674	-0.825	-0.135	-0.2
